This is a sample that favours compounds with a hit; in the whole collection about 11% have one here.
Sm TGR block = qHTS Assay for the Inhibitors of Schistosoma Mansoni Peroxiredoxins | purified TGR, DTNB reduction, TNB absorbance 405 nm | 360,000 compounds, 3% hits | Potency, µM (series often up to 114 µM), actives largely listed as inhibitors | Schistosoma mansoni thioredoxin glutathione reductase (TGR), Q962Y6; note: nearly all actives have a fitted effect of over 60% in size
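First, TGR (20 nM dispensed) and NADPH were mixed with compound. Second, a 15 min room-temperature incubation followed. Third, further NADPH and then DTNB were added to start the reaction. Finally, TNB absorbance was monitored kinetically.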
Pf growth 96h = Primary qHTS for delayed death inhibitors of the malarial parasite plastid, 96 hour incubation; Potency, µM (titrated, usually from 28.7 µM), hits mostly inhibitors; 320,000 compounds, 6.9% hits; P. falciparum luciferase reporter growth, 96 h; AID 504834, 2011
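Two-generation exposure (96 h) targets delayed-death phenotype. Reporter parasites carrying integrated firefly luciferase, in red cells at 2% hematocrit and 0.05% parasitemia final, kept at 37 C, 5% CO2; luminescence loss indicates inhibition.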
AMA1 RON2 block = qHTS for Inhibitors of AMA1-RON; Towards Development of Antimalarial Drug Lead: Primary Screen; AlphaScreen AMA1-biotinylated RON2 peptide binding; Potency, µM (doses to about 58.2 µM), most hits filed as inhibitors; 360,000 compounds, 0.2% hits; AID 720542, 2013; note: nearly all actives have a fitted effect of over 45% in size
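AMA1 (3D7) with his tag at 25 nM final met compounds first, then biotinylated RON2 peptide at 25 nM; detection used donor plus acceptor beads, 10 µg/mL apiece, read by AlphaScreen after 30 min at room temperature.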
NS1 inh = qHTS Assay for Inhibitors of Influenza NS1 Protein Function; 270,000 compounds, 0.4% hits; Potency, µM (top dose mostly 46.1 µM); calls by dose curve; note: actives are rising curves; nearly all actives have a fitted effect of over 50% in size
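A cell-based growth assay was used: compounds that relieve NS1-induced slow growth of budding yeast raise OD600. Assay medium was yeast nitrogen base with ammonium sulphate and -URA supplement, pH 6.0, with 2% galactose.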
Pf growth 48h = Primary qHTS for delayed death inhibitors of the malarial parasite plastid, 48 hour incubation; P. falciparum luciferase growth in erythrocytes, 48 h; Potency, µM (doses to about 28.7 µM), most hits filed as inhibitors; 310,000 compounds, 5.9% hits; AID 504832, 2011
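Read-out is firefly luciferase luminescence from an integrated reporter in P. falciparum, so falling signal marks reduced parasite growth. Infected erythrocytes were at 2% hematocrit and 0.1% parasitemia (final) in Albumax-supplemented RPMI 1640.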
Numbers stand for hits; i = inactive; ? = inconclusive; nt = no result given. Unless noted, calls come from the whole dose curve; as a rule, active = well fitted curve in the direction sought with a large enough effect; inconclusive = small, poorly fitted or top-dose-only effect, or another doubt; inactive = no such curve, though single readings can be large; an effect the other way counts as inactive or inconclusive.

SMILES	Sm TGR block	Pf growth 96h	AMA1 RON2 block	NS1 inh	Pf growth 48h
Cc1nnc(NC(=O)CCC(=O)NCc2cccs2)s1	i	i	i	i	i
CCC1S/C(=N/C(=O)NC2CCCCC2)NC1=O (stereo not given)	i	i	i	i	i
O=C(/C=C/c1ccco1)N1CCN(C/C=C/c2ccccc2)CC1	40µM	?	i	i	i
N#CC(C#N)=Cc1ccc(N2CCOCC2)cc1	3.16µM	i	i	i	i
CC1CCCC(C)N1C(=C(Cl)Cl)C(=C1SCCS1)[N+](=O)[O-] (stereo not given)	i	?	?	nt	i
Cc1cc(C)cc(NS(=O)(=O)c2ccc(N3CCCCS3(=O)=O)cc2)c1	i	nt	nt	nt	nt
CCc1nc2nc(C)c(NS(=O)(=O)c3ccc(Cl)cc3)c(=O)n2[nH]1	i	i	i	i	i
Nc1c(C(=O)O)sc2nc3c(cc12)CCCC3	i	i	i	i	i
N=c1c(C(=O)NC2CCCC2)cc2c(=O)n3ccccc3nc2n1CC1CCCO1 (stereo not given)	i	?	i	i	13µM
CCOC(=O)c1ccccc1NC1c2ccccc2C(=O)N1c1ccc(C)cn1 (stereo not given)	i	i	i	i	i
CCn1nc(C)c(CN2CCCC(C(=O)c3cccc(OC(C)C)c3)C2)c1C (stereo not given)	i	i	i	i	i
O=c1oc2ccccc2nc1/C=C(\O)c1ccc(Br)cc1	?	?	i	i	1.85µM
Cc1ccc2cccc(NC(=S)NC(=O)c3ccccc3)c2n1	i	i	i	i	?
Cc1ccc(O)c(-c2cc(C(=O)Nc3ccc(S(=O)(=O)N4CC(C)OC(C)C4)cc3)[nH]n2)c1 (stereo not given)	i	i	i	i	0.52µM
CC1=Nn2c(nnc2-c2cc(-c3ccccc3)n[nH]2)SC1	i	?	i	i	?
COc1ccccc1CNc1nc(-c2cc(C)n(C)c2C)cs1	?	i	i	nt	?
CN(C(=O)CCl)C1CCCc2ccccc21 (stereo not given)	11.2µM	?	i	i	?
Cc1ccc(Nc2nc(C(=O)N3CCC(C(=O)NCCN4CCOCC4)CC3)cs2)cc1	i	4.7µM	i	i	?
Cc1cccc(NC(=O)C2C3CCCCC32)c1 (stereo not given)	i	0.19µM	i	i	i
CCOC(=O)c1c(C)c(-c2ccccc2)n(CC(=O)NC(CC)Cc2ccccc2)c1C (stereo not given)	i	nt	nt	nt	nt
O=C(CCC(=O)Nc1ccccc1)NNC(=O)c1ccccc1Cl	i	i	i	nt	i
CCOC(=O)c1nn(-c2ccc(C)c(C)c2)c(=O)c2c(N)scc12	i	13µM	i	i	i
O=C1C2CCCN2C(c2ccncc2)N1c1ccc(Cl)c(Cl)c1 (stereo not given)	i	0.828µM	i	i	13.1µM
Cc1ccc(NCCC(=O)c2cccc([N+](=O)[O-])c2)c(C)c1	0.501µM	i	?	i	i
Cc1cccc(NS(=O)(=O)c2cccc(C(=O)NCC3(N4CCCCC4)CCCCC3)c2)c1	i	8.3µM	i	nt	6.6µM
SMILES	Sm TGR block	Pf growth 96h	AMA1 RON2 block	NS1 inh	Pf growth 48h
CC(NC(=O)CCNC(=O)c1ccco1)c1ccc(F)cc1 (stereo not given)	i	i	i	i	i
O=C(CSc1oc(-c2ccco2)nc1S(=O)(=O)c1ccc(Cl)cc1)c1ccc(Cl)cc1	i	nt	nt	nt	nt
COc1ccc(C(C(=O)Nc2ccc(F)cc2)N(C(=O)Cn2nnc3ccccc32)C2CC2)cc1 (stereo not given)	i	?	i	i	5.86µM
Cc1ccc(S(=O)(=O)N2[C@@H](c3ccccc3F)C(C(=O)O)=CC[C@H]2c2ccc(Cl)c(Cl)c2)cc1	i	12µM	i	nt	?
COc1ccc(-n2c(SCC(=O)Nc3cc(C)on3)nc3c(c2=O)SCC3)cc1	i	?	i	i	?
Cc1ccc(N)cc1O	6.3µM	?	i	nt	?
COc1cc2c(cc1OC)C(C)N(C(=O)c1ccc(C)o1)CC2 (stereo not given)	i	i	i	i	i
C=CCn1c(N)c(C(=O)OCCC)c2nc3ccccc3nc21	?	?	i	i	i
COCC(C)NC(=O)CSc1nc2cc(S(=O)(=O)N3CCCCC3)ccc2o1 (stereo not given)	i	?	i	nt	?
COc1cc(NC(=S)NC(=O)c2ccco2)ccc1NC(=O)C(C)C	25µM	?	i	i	i
Cc1ccc2c(c1)nnn2C1CCN(CC(=O)c2ccc(Cl)cc2)CC1	i	i	i	i	?
CN(Cc1ccccn1)Cc1nc(Cc2ccccc2Cl)no1	i	i	i	i	i
NC(=O)c1ccc(C(=O)Nc2ccc([As](=O)(O)O)cc2)cc1	45µM	i	nt	i	i
O=C(OCc1ccc([N+](=O)[O-])cc1Cl)c1cnccn1	i	?	i	i	i
COc1ccc(NC(=S)N(CCCN2CCCCC2)Cc2cccs2)cc1	i	12µM	i	i	?
CCN(CC)CCNC(=O)c1ccc2c(c1NCCO)C(=O)c1ccccc1C2=O	i	4.7µM	i	i	2.6µM
O=C(N/N=C/c1ccncc1)C1CC1(c1ccccc1)c1ccccc1 (stereo not given)	i	5.2µM	i	i	?
Cn1nnnc1Sc1ncnc2scc(-c3ccc[nH]3)c12	11µM	?	nt	nt	10µM
COCCNc1nc(-c2cc(C)n(CCc3ccc(OC)cc3)c2C)cs1	?	?	i	nt	2.62µM
Cc1ccc(NCCC(=O)c2cccs2)cc1	1.3µM	i	i	nt	i
Cn1c(NC(=O)/C=C/c2ccco2)cc(=O)n(C)c1=O	28µM	i	i	i	i
C[C@@H]1CN(C(=O)c2nc3ccc(Cl)cn3c2CNCC[C@@H]2C[C@@H]3C=C[C@H]2C3)C[C@H](C)O1	i	?	i	i	8.3µM
COc1ccc(OC)c(C(C(=O)NC2CCCCC2)N(C(=O)c2snc(C(N)=O)c2N)c2ccccc2OC)c1 (stereo not given)	i	i	i	?	2.6µM
Brc1ccc(Oc2ccc(Br)cc2Br)c(Br)c1	i	i	i	nt	i
CN(C)C1(CNC(=O)c2ccc(NS(=O)(=O)c3ccc(Cl)c(Cl)c3)cc2)CCCCC1	i	13µM	i	nt	12µM
SMILES	Sm TGR block	Pf growth 96h	AMA1 RON2 block	NS1 inh	Pf growth 48h
COc1ccc(C(CCNCc2ccccc2)c2ccc(F)cc2)cc1 (stereo not given)	i	i	i	i	i
Cc1cc(C)n2c(SCC(=O)N(CC(C)C)c3c(N)n(CC(C)C)c(=O)[nH]c3=O)nnc2n1	i	i	i	nt	i
COc1cccc(CNc2nc3cc(-c4ccc(OC)cc4C)sc3c(=O)n2C)c1	nt	nt	i	nt	nt
COC(=O)C1=C(c2ccc(-c3ccccc3)c(F)c2)C[C@@H]2CC[C@H]1N2C(=O)NCc1cccc2ccccc12	i	1.04µM	i	nt	1.17µM
Cn1c(=O)c(NCCO)c2c3c(cccc31)C(=O)c1ccccc1-2	i	i	i	i	i
COc1ccc(/C=N/NC(=O)CN(C)C(=O)OCc2ccccc2)cc1OC	i	?	i	i	i
C=CCSc1nnc(-c2nnc(SCC=C)n2-c2ccccc2)n1-c1ccccc1	i	6.57µM	i	i	?

Bioassay records deposited in PubChem by National Center for Advancing Translational Sciences (NCATS).
